{"source": "the supplement of paper PMC8728848", "binders": {"B1": {"name": "Latrophilin-3 (Homo sapiens), Q9HAR2 (protein)", "chain": "MWPSQLLIFMMLLAPIIHAFSRAPIPMAVVRRELSCESYPIELRCPGTDVIMIESANYGRTDDKICDSDPAQMENIRCYLPDAYKIMSQRCNNRTQCAVVAGPDVFPDPCPGTYKYLEVQYECVPYKVEQKVFLCPGLLKGVYQSEHLFESDHQSGAWCKDPLQASDKIYYMPWTPYRTDTLTEYSSKDDFIAGRPTTTYKLPHRVDGTGFVVYDGALFFNKERTRNIVKFDLRTRIKSGEAIIANANYHDTSPYRWGGKSDIDLAVDENGLWVIYATEQNNGKIVISQLNPYTLRIEGTWDTAYDKRSASNAFMICGILYVVKSVYEDDDNEATGNKIDYIYNTDQSKDSLVDVPFPNSYQYIAAVDYNPRDNLLYVWNNYHVVKYSLDFGPLDSRSGQAHHGQVSYISPPIHLDSELERPSVKDISTTGPLGMGSTTTSTTLRTTTLSPGRSTTPSVSGRRNRSTSTPSPAVEVLDDMTTHLPSASSQIPALEESCEAVEAREIMWFKTRQGQIAKQPCPAGTIGVSTYLCLAPDGIWDPQGPDLSNCSSPWVNHITQKLKSGETAANIARELAEQTRNHLNAGDITYSVRAMDQLVGLLDVQLRNLTPGGKDSAARSLNKAMVETVNNLLQPQALNAWRDLTTSDQLRAATMLLHTVEESAFVLADNLLKTDIVRENTDNIKLEVARLSTEGNLEDLKFPENMGHGSTIQLSANTLKQNGRNGEIRVAFVLYNNLGPYLSTENASMKLGTEALSTNHSVIVNSPVITAAINKEFSNKVYLADPVVFTVKHIKQSEENFNPNCSFWSYSKRTMTGYWSTQGCRLLTTNKTHTTCSCNHLTNFAVLMAHVEVKHSDAVHDLLLDVITWVGILLSLVCLLICIFTFCFFRGLQSDRNTIHKNLCISLFVAELLFLIGINRTDQPIACAVFAALLHFFFLAAFTWMFLEGVQLYIMLVEVFESEHSRRKYFYLVGYGMPALIVAVSAAVDYRSYGTDKVCWLRLDTYFIWSFIGPATLIIMLNVIFLGIALYKMFHHTAILKPESGCLDNIKSWVIGAIALLCLLGLTWAFGLMYINESTVIMAYLFTIFNSLQGMFIFIFHCVLQKKVRKEYGKCLRTHCCSGKSTESSIGSGKTSGSRTPGRYSTGSQSRIRRMWNDTVRKQSESSFITGDINSSASLNREGLLNNARDTSVMDTLPLNGNHGNSYSIASGEYLSNCVQIIDRGYNHNETALEKKILKELTSNYIPSYLNNHERSSEQNRNLMNKLVNNLGSGREDDAIVLDDATSFNHEESLGLELIHEESDAPLLPPRVYSTENHQPHHYTRRRIPQDHSESFFPLLTNEHTEDLQSPHRDSLYTSMPTLAGVAATESVTTSTQTEPPPAKCGDAEDVYYKSMPNLGSRNHVHQLHTYYQLGRGSSDGFIVPPNKDGTPPEGSSKGPAHLVTSL"}}, "test_in_all_cases": "glycan array binding signal (z-score within array); higher = stronger binding", "settings_in_all_cases": "glycan notation: IUPAC condensed, linker removed", "key": {"[1]": {"biological_target": "Fuc(a1-2)Gal", "method_in_brief": "(§1)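 The binding signal is a Z-score computed within each array. Data were drawn from 3228 arrays in the Consortium for Functional Glycomics database, restricted to those with a known protein sequence. Scores were averaged over arrays of the same protein sequence at different concentrations or buffers, and over linkers, and negative values can be taken as non-binding.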"}, "[2]": {"biological_target": "Fuc(a1-2)Gal(b1-3)GalNAc(b1-4)[Neu5Ac(a2-3)]Gal(b1-4)Glc", "method_in_brief": "as §1"}, "[3]": {"biological_target": "Fuc(a1-2)Gal(b1-3)GlcNAc", "method_in_brief": "as §1"}, "[4]": {"biological_target": "Fuc(a1-2)Gal(b1-3)GlcNAc(b1-3)GalNAc", "method_in_brief": "as §1"}, "[5]": {"biological_target": "Fuc(a1-2)Gal(b1-4)GlcNAc(b1-2)[Fuc(a1-2)Gal(b1-4)GlcNAc(b1-4)]Man(a1-3)[Fuc(a1-2)Gal(b1-4)GlcNAc(b1-2)Man(a1-6)]Man(b1-4)GlcNAc(b1-4)GlcNAc", "method_in_brief": "as §1"}, "[6]": {"biological_target": "Fuc(a1-2)Gal(b1-4)GlcNAc(b1-3)Gal(b1-4)GlcNAc(b1-3)Gal(b1-4)GlcNAc", "method_in_brief": "as §1"}, "[7]": {"biological_target": "Fuc(a1-2)Gal(b1-4)GlcNAc(b1-6)GalNAc", "method_in_brief": "as §1"}, "[8]": {"biological_target": "Fuc(a1-2)Gal(b1-4)[Fuc(a1-3)]GlcNAc(b1-3)GalNAc", "method_in_brief": "as §1"}, "[9]": {"biological_target": "Fuc(a1-2)[Gal(a1-3)]Gal(b1-3)GlcNAc(b1-2)Man(a1-3)[Fuc(a1-2)[Gal(a1-3)]Gal(b1-3)GlcNAc(b1-2)Man(a1-6)]Man(b1-4)GlcNAc(b1-4)[Fuc(a1-6)]GlcNAc", "method_in_brief": "as §1"}, "[10]": {"biological_target": "Fuc(a1-2)[Gal(a1-3)]Gal(b1-4)Glc", "method_in_brief": "as §1"}, "[11]": {"biological_target": "Fuc(a1-2)[Gal(a1-3)]Gal(b1-4)GlcNAc(b1-2)Man(a1-3)[Fuc(a1-2)[Gal(a1-3)]Gal(b1-4)GlcNAc(b1-2)Man(a1-6)]Man(b1-4)GlcNAc(b1-4)GlcNAc", "method_in_brief": "as §1"}, "[12]": {"biological_target": "Fuc(a1-2)[GalNAc(a1-3)]Gal(b1-4)GlcNAc(b1-3)GalNAc", "method_in_brief": "as §1"}, "[13]": {"biological_target": "Fuc(a1-2)[GalNAc(a1-3)]Gal(b1-4)[Fuc(a1-3)]GlcNAc(b1-3)GalNAc", "method_in_brief": "as §1"}, "[14]": {"biological_target": "Fuc(a1-3)[Gal(b1-4)]GlcNAc(b1-6)[Neu5Ac(a2-3)Gal(b1-3)]GalNAc", "method_in_brief": "as §1"}, "[15]": {"biological_target": "Gal(a1-2)Gal", "method_in_brief": "as §1"}, "[16]": {"biological_target": "Gal(a1-3)Gal(b1-3)GlcNAc(b1-6)GalNAc", "method_in_brief": "as §1"}, "[17]": {"biological_target": "Gal(a1-3)Gal(b1-4)GlcNAc", "method_in_brief": "as §1"}, "[18]": {"biological_target": "Gal(b1-3)[Fuc(a1-4)]GlcNAc", "method_in_brief": "as §1"}, "[19]": {"biological_target": "Gal(b1-3)[Fuc(a1-4)]GlcNAc(b1-3)Gal(b1-3)[Fuc(a1-4)]GlcNAc", "method_in_brief": "as §1"}, "[20]": {"biological_target": "Gal(b1-4)GlcNAc(b1-2)Man(a1-6)Man(b1-4)GlcNAc(b1-4)GlcNAc", "method_in_brief": "as §1"}, "[21]": {"biological_target": "Gal(b1-4)GlcNAc(b1-3)Gal(b1-4)GlcNAc", "method_in_brief": "as §1"}, "[22]": {"biological_target": "Gal(b1-4)GlcNAc(b1-3)[Gal(b1-4)GlcNAc(b1-6)]Gal(b1-4)GlcNAc", "method_in_brief": "as §1"}, "[23]": {"biological_target": "Gal(b1-6)Gal", "method_in_brief": "as §1"}, "[24]": {"biological_target": "Gal3S(b1-4)[Fuc(a1-3)]Glc6S", "method_in_brief": "as §1"}, "[25]": {"biological_target": "Gal6S(b1-3)GlcNAc", "method_in_brief": "as §1"}, "[26]": {"biological_target": "GalNAc(a1-3)GalNAc(b1-3)Gal(a1-4)Gal(b1-4)Glc", "method_in_brief": "as §1"}, "[27]": {"biological_target": "GalNAc4S6S(b1-4)GlcNAc", "method_in_brief": "as §1"}, "[28]": {"biological_target": "GalNAc6S(b1-4)GlcNAc", "method_in_brief": "as §1"}, "[29]": {"biological_target": "Glc(a1-4)Glc", "method_in_brief": "as §1"}, "[30]": {"biological_target": "GlcNAc(a1-4)Gal(b1-4)GlcNAc(b1-3)Gal(b1-4)[Fuc(a1-3)]GlcNAc(b1-3)Gal(b1-4)[Fuc(a1-3)]GlcNAc", "method_in_brief": "as §1"}}, "note": "Many of the other results were omitted from the sample, so the strongest signals are more common in it than they were."}
{"binder": "B1", "values": [{"measurement": "glycan array binding signal (z-score)", "setting": "[1]", "value": 0.041}, {"measurement": "glycan array binding signal (z-score)", "setting": "[2]", "value": -0.493}, {"measurement": "glycan array binding signal (z-score)", "setting": "[3]", "value": -0.169}, {"measurement": "glycan array binding signal (z-score)", "setting": "[4]", "value": 0.261}, {"measurement": "glycan array binding signal (z-score)", "setting": "[5]", "value": -0.478}, {"measurement": "glycan array binding signal (z-score)", "setting": "[6]", "value": 0.659}, {"measurement": "glycan array binding signal (z-score)", "setting": "[7]", "value": 2.91}, {"measurement": "glycan array binding signal (z-score)", "setting": "[8]", "value": 4.34}, {"measurement": "glycan array binding signal (z-score)", "setting": "[9]", "value": -0.721}, {"measurement": "glycan array binding signal (z-score)", "setting": "[10]", "value": 0.962}, {"measurement": "glycan array binding signal (z-score)", "setting": "[11]", "value": -0.684}, {"measurement": "glycan array binding signal (z-score)", "setting": "[12]", "value": -0.844}, {"measurement": "glycan array binding signal (z-score)", "setting": "[13]", "value": 4.19}, {"measurement": "glycan array binding signal (z-score)", "setting": "[14]", "value": -0.297}, {"measurement": "glycan array binding signal (z-score)", "setting": "[15]", "value": 2.83}, {"measurement": "glycan array binding signal (z-score)", "setting": "[16]", "value": -0.37}, {"measurement": "glycan array binding signal (z-score)", "setting": "[17]", "value": -0.823}, {"measurement": "glycan array binding signal (z-score)", "setting": "[18]", "value": -0.275}, {"measurement": "glycan array binding signal (z-score)", "setting": "[19]", "value": -0.618}, {"measurement": "glycan array binding signal (z-score)", "setting": "[20]", "value": 3.58}, {"measurement": "glycan array binding signal (z-score)", "setting": "[21]", "value": -0.111}, {"measurement": "glycan array binding signal (z-score)", "setting": "[22]", "value": 3.02}, {"measurement": "glycan array binding signal (z-score)", "setting": "[23]", "value": -0.409}, {"measurement": "glycan array binding signal (z-score)", "setting": "[24]", "value": -0.622}, {"measurement": "glycan array binding signal (z-score)", "setting": "[25]", "value": 0.183}, {"measurement": "glycan array binding signal (z-score)", "setting": "[26]", "value": -1.16}, {"measurement": "glycan array binding signal (z-score)", "setting": "[27]", "value": 1.42}, {"measurement": "glycan array binding signal (z-score)", "setting": "[28]", "value": 3.81}, {"measurement": "glycan array binding signal (z-score)", "setting": "[29]", "value": -0.053}, {"measurement": "glycan array binding signal (z-score)", "setting": "[30]", "value": 2.21}]}
